# Measured values as given in the supplement of paper PMC10849652.
# Targets with a hit are over-represented here; the source holds about 7,900 in all. About 0.6% of all pairs of compound and target were hits. Unmarked numbers belong to inactive results.
# Compound: c1cn2cc(-c3ccc4cn[nH]c4c3)nc(Nc3ccc(N4CCOCC4)cc3)c2n1 [entospletinib]
# Experiment: log2 fold change, soluble protein after heating vs DMSO (PISA); higher = thermal stabilisation; K562 cells, 10 uM, 30 min; active = over 0.2 and 3.5 SD of the protein, either way, in both replicates (recomputed)
# Outline: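 K562 cells at 2×10^6 cells/mL were given 10 μM compound for 30 min. Aliquots then went through 3 min of heating across 48°C-58°C, were pooled, and were extracted in PBS with 0.5% NP-40 at 4°C, and the supernatant after 21,000xg for 90 min was quantified by TMTpro 16plex LC-MS/MS with channel sums equalised. Thermal stability relative to control samples, from duplicates, is given as log2 fold change.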
# UniProt Q4G0J3, sequence (Q4G0J3 whole entry, looked up): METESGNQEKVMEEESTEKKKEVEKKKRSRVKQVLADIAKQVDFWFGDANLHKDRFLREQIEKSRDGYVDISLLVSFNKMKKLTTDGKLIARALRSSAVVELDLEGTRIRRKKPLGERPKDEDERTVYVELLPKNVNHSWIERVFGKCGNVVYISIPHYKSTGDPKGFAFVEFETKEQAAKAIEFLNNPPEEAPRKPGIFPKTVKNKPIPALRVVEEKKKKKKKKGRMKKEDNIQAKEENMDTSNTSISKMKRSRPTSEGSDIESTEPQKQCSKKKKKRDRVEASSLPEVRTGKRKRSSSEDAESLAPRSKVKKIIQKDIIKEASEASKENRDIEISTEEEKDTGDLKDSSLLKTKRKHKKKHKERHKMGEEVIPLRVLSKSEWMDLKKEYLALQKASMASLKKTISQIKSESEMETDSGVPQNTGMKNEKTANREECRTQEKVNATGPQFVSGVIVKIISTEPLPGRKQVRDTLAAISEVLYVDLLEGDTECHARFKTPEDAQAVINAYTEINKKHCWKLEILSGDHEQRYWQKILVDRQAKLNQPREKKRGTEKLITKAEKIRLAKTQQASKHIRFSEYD
# UniProt Q9Y496, sequence (Q9Y496 whole entry, looked up): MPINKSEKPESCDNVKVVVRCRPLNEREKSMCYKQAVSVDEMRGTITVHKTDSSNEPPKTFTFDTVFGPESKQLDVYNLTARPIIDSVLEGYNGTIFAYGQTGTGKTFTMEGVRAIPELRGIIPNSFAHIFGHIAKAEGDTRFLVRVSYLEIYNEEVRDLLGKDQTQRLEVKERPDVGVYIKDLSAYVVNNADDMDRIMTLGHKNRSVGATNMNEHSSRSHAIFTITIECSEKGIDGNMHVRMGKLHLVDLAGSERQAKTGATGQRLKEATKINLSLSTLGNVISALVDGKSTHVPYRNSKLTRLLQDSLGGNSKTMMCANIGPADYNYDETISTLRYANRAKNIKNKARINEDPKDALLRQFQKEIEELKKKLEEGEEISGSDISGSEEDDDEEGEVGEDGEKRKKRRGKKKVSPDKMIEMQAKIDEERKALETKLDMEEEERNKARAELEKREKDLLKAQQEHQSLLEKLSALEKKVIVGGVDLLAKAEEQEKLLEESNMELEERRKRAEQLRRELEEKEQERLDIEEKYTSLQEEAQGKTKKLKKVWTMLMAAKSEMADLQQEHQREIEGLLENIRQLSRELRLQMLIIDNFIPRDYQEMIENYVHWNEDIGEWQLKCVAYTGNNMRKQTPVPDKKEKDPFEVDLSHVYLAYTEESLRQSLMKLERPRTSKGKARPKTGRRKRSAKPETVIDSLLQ
# UniProt Q9H6K1, sequence (Q9H6K1 whole entry, looked up): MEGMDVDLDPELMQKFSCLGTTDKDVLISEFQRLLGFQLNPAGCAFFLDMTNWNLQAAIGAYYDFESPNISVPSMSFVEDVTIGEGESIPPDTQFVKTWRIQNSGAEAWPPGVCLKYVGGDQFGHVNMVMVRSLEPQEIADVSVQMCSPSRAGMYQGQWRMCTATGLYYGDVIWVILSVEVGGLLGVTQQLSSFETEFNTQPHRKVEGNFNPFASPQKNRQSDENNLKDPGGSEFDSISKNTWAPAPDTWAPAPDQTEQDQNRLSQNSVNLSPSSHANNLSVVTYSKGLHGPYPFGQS
# UniProt Q9Y4K4, sequence (Q9Y4K4 whole entry, looked up): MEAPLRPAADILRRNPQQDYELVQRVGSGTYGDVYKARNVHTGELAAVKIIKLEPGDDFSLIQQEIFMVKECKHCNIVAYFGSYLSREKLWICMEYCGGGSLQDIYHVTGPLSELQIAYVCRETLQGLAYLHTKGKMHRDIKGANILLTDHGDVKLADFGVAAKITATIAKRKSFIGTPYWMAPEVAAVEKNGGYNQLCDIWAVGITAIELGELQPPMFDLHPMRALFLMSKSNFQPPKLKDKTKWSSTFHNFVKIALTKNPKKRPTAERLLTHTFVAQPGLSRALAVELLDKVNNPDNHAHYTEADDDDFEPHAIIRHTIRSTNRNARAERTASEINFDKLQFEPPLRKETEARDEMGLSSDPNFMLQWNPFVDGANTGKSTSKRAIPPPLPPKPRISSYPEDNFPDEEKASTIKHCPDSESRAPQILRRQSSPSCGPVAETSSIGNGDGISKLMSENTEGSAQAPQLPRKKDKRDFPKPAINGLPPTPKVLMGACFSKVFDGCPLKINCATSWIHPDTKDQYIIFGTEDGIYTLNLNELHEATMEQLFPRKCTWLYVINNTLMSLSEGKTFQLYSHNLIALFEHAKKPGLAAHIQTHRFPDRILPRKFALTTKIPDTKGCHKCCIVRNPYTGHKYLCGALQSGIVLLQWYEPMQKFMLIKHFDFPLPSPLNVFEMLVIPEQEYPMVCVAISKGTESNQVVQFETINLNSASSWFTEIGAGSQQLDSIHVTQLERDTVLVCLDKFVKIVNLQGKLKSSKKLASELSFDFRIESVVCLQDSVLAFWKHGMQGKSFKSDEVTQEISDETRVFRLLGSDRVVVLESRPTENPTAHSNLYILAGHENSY
# UniProt O60333, sequence (O60333 whole entry, looked up): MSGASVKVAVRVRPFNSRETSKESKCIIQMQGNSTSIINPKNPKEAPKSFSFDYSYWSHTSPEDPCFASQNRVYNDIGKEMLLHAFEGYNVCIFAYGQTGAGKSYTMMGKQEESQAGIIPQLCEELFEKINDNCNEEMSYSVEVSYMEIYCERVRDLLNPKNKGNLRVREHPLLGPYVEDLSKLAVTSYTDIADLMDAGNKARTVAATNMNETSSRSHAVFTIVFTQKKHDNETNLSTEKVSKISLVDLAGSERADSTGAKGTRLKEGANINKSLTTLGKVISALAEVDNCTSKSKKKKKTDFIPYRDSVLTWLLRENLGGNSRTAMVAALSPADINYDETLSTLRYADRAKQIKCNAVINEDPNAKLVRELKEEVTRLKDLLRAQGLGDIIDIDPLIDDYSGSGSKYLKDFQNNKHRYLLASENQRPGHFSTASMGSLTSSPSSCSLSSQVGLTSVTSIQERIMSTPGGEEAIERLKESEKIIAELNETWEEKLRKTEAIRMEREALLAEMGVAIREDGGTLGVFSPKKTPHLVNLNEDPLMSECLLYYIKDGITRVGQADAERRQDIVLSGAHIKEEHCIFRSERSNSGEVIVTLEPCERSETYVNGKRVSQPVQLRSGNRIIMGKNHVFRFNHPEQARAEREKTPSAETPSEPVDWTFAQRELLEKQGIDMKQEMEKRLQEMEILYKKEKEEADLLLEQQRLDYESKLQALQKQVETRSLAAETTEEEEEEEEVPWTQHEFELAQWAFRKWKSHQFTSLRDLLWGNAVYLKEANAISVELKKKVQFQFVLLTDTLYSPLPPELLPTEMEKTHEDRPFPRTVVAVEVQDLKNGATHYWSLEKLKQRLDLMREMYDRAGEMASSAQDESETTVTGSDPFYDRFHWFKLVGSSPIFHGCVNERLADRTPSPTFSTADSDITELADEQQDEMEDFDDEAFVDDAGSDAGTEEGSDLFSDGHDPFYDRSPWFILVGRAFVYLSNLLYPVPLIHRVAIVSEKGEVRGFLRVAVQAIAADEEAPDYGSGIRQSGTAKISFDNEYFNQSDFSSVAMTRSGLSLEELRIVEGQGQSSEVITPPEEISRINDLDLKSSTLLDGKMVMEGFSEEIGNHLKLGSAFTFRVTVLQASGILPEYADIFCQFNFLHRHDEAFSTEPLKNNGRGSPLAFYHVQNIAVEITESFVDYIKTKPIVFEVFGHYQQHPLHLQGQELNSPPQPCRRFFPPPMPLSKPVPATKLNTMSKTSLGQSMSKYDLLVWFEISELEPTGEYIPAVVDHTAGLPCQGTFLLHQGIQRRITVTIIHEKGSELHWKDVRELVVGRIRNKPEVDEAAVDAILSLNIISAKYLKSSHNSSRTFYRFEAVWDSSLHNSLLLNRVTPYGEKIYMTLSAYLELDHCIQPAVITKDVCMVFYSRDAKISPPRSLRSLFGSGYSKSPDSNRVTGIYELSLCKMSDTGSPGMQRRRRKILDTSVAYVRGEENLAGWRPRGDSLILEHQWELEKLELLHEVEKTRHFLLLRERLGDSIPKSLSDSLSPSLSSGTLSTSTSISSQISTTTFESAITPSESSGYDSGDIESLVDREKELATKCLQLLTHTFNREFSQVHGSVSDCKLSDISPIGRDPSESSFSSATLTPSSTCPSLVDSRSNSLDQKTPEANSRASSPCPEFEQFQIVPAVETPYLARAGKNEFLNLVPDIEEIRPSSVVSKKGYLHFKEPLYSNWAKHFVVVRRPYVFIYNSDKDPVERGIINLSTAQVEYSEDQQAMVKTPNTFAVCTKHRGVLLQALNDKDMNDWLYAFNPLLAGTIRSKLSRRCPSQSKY
# UniProt Q12905, sequence (Q12905 whole entry, looked up): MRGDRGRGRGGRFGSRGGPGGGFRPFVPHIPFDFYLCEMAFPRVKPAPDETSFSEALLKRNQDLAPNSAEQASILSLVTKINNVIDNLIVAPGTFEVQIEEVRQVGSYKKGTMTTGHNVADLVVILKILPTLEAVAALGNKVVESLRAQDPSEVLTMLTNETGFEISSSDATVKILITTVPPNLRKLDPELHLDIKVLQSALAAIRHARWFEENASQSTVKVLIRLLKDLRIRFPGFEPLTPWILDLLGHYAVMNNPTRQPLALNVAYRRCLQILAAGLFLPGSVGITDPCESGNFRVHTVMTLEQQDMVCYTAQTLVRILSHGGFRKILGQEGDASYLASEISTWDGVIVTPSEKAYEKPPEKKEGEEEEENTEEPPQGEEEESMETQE
# UniProt Q9UPY8, sequence (Q9UPY8 whole entry, looked up): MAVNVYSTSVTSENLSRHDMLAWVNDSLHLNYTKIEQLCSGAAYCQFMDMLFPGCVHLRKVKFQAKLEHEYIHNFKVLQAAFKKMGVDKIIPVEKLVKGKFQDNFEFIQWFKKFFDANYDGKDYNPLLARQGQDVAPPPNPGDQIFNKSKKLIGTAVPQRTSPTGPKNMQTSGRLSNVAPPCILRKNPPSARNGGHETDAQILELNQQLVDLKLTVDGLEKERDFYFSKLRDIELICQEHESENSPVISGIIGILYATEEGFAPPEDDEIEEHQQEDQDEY
row,Target,log2 fold change
1,MARK2 (UniProt E9PC69),0.029
2,KHDC4 (UniProt Q7Z7F0),-0.051
3,INPP5B (UniProt P32019),0.026
4,MAP3K20 (UniProt Q9NYL2),-0.007
5,MAP4K4 isoform 3 (UniProt O95819),-0.019
6,MAP3K4 isoform 2 (UniProt Q9Y6R4),0.02
7,ME2 (UniProt P23368),0.008
8,JMJD6 isoform 3 (UniProt Q6NYC1),0.006
9,ILF3 isoform 7 (UniProt Q12906),-0.034
10,KIF2C (UniProt Q99661),-0.097
11,MAPKAPK2 (UniProt P49137),-0.061
12,MAGI1 (UniProt Q96QZ7),0
13,"LRBA, A0A494BZW2",-0.025
14,MAP4K5 (UniProt Q9Y4K4),-0.065
15,MAPK14 isoform 2 (UniProt Q16539),-0.032
16,MCM10 (UniProt Q7L590),-0.04
17,ILF2 (UniProt Q12905),-0.103

row,Target,log2 fold change
1,LENG8 (UniProt Q96PV6),0.131
2,KIF1B isoform 3 (UniProt O60333),0.041
3,LARP7 isoform 3 (UniProt Q4G0J3),0.006
4,LYPLA2 (UniProt O95372),0.053
5,MCU (UniProt Q8NE86),0.031
6,KCTD2 (UniProt Q14681),0.139
7,MED16 (UniProt Q9Y2X0),0.014
8,IPO9 (UniProt Q96P70),0.037
9,MAPRE3 (UniProt Q9UPY8),-0.041
10,KPNA1 (UniProt P52294),0.022
11,MICU1 isoform 3 (UniProt Q9BPX6),0.049
12,MAP4 isoform 5 (UniProt P27816),-0.07
13,MFSD1 isoform 6 (UniProt Q9H3U5),0.013
14,MDC1 (UniProt Q14676),-0.054
15,ILRUN (UniProt Q9H6K1),-0.004
16,MAP2K7 isoform 4 (UniProt O14733),-0.009
17,KIF3A (UniProt Q9Y496),0.491 (active)
